Hit rate of the full screen: of about 410,000 compounds, about 5,100 (1.2%) were called active. A call without a number means that no potency is given here. Another 8% or so got no clear call; they are omitted. The call rests on the fitted dose curve; tested in HEK293T cells. The full list was thinned out, with actives kept by preference.

From PubChem BioAssay AID1159524 (National Center for Advancing Translational Sciences (NCATS), 2015) come the findings set out here.
Potency means the concentration at half of the fitted maximal effect.

This test can be described thus: High Throughput Screening for Foot and Mouth Disease Virus Antivirals. Further: read-out not given here; nearly all actives have a fitted effect of over 45% in size. Conditions: FMDV antiviral cell-based qHTS; series mostly up to 57.9 µM. In general terms: In qHTS, concentration-response curves come from the screen itself.
In the case of `CC(=O)Nc1ccc(NC(=O)CC2CCCC2)cc1`, the Potency result was “inactive”. As for `Cc1cccc(Nc2cc(C)nc(-n3nc(C)cc3C)n2)c1`, the Potency result is “inactive”. On to `COc1ccc(CNc2ncncc2-c2ccccc2C)c(OC)c1`, for which the Potency entry was “inactive”. Consider `CN(Cc1ccco1)c1cc(-c2ccccc2C(F)(F)F)ncn1`, for which the Potency entry is “inactive”. Consider `O=C(c1ccccc1)N1CCN(c2cc(-c3ccccc3)nc3cc(-c4cccc(Cl)c4)nn23)CC1`, for which the Potency was 25.1 µM (active). Take `CC(=O)c1c(O)c(C)c(O)c(Cc2c(O)c3c(c(C(=O)/C=C/c4ccccc4)c2O)OC(C)(C)C=C3)c1O`: the Potency entry is “inactive”. As for `Cn1nccc1C(=O)NCC1CCC2(CCN(Cc3c(O)ccc4ccccc34)CC2)O1` (stereo not given), the Potency entry is “inactive”. As for `O=C(NC1(C(F)(F)F)N=C(c2ccccc2)N(C2CCCCC2)C1=O)c1ccccc1F` (stereo not given), the Potency entry is “inactive”. `CC(C)CCn1c(CN(C)Cc2ccccc2)nc2c1c(=O)n(C)c(=O)n2C`: the Potency was 39.8 µM (active). `CN1[C@@H]2CC[C@H]1CC(OC(=O)c1cc(Cl)cc(Cl)c1)C2` (stereo not given in full): the Potency entry is “inactive”. With `Cc1cc(C)c2oc(-c3cccc(NC(=O)c4cccc(F)c4)c3C)nc2c1`, the Potency result is “inactive”. For `CC(C)CCN1C(=O)c2ccc(C(=O)Nc3cccc(S(N)(=O)=O)c3)cc2C1=O`, the Potency is 28.2 µM (active). In the case of `COc1cccc(N2CCN(C(=O)CCCCCn3c(=O)[nH]c4ccccc4c3=O)CC2)c1`, the Potency result is “inactive”. For `COc1cccc(CNc2nc(NCc3ccccc3OC)nc3ccsc23)c1`, the Potency was 25.1 µM (active). Then `CC1=C(/C=C/C(C)=C/C=C/C(C)=C/C=C/C=C(C)/C=C/C=C(C)/C=C/C2=C(C)CCCC2(C)C)C(C)(C)CCC1`, with 5.01 µM (active). As for `COc1ccc2c3c1OC1CC(O)C=C[C@@]31CCN(C)C2` (stereo not given in full), the Potency entry was “inactive”.

As for `Cc1ccc2oc(=O)c3cnn(CC(=O)N4CCN(c5cccc(Cl)c5)CC4)c3c2c1`, the Potency entry was “inactive”. Then `COc1cccc(-n2c(=O)c3c(C)c(C(=O)N(C)C)sc3n(Cc3cccc(C)c3)c2=O)c1`, with “inactive”; and `CCN1C[C@]2(COC)C(O)C[C@H](OC)[C@@]34C5C[C@]6(O)C(OC)C(O)[C@](OC(C)=O)(C5C6OC(=O)c5ccccc5)C(C(OC)C23)C14` (stereo not given in full), with “inactive”. `C=CS(=O)c1sc(Cl)c(N2CCOCC2)c1[N+](=O)[O-]` (stereo not given): the Potency is 28.2 µM (active). In the case of `O=C(c1ccco1)N1CCC[C@@]2(CCN(Cc3nccs3)C2)C1`, the Potency entry was “inactive”. Then `O=C(c1csnn1)N1CCC2(CCN(Cc3nccs3)CC2)CC1`, with “inactive”.

As to `C#CCOc1ccccc1/C=C1/C(=O)ON=C1C`, the Potency was 39.8 µM (active). In the case of `CC(=O)Nc1cc(C(=O)NCc2ccc(F)cc2Cl)ccc1Sc1ccc(Cl)cc1`, the Potency entry is “inactive”. In the case of `COCc1c(C(=O)NC2CCCCC2)cnn1-c1nccc(-c2ccccc2OC)n1`, the Potency result is “inactive”. In the case of `CCc1nc2c(OCc3cccc(OC)c3)cccn2c1N(C)C(=O)C(C)C`, the Potency result was “inactive”. Turning to `CCCC(=O)Nc1ccc(NC(=O)c2sc3ccccc3c2Cl)cc1`, the Potency entry is “inactive”. `COCCn1c(=O)c(C)nc2cnc(N(C)C)nc21`: the Potency result was “inactive”.

Consider `COCCn1c(SCC(=O)c2cc(C)ccc2C)nc2cc(C(=O)NC3CCCC3)ccc2c1=O`, for which the Potency entry was “inactive”. `CCOC(=O)C1=C(c2ccccc2)Nc2ncnn2C1c1ccc(Cl)cc1` (stereo not given): the Potency entry is “inactive”. Take `CN[C@@H]1[C@H](O[C@H]2[C@H](O[C@H]3[C@H](O)[C@@H](O)[C@H](N=C(N)N)[C@@H](O)[C@@H]3N=C(N)N)O[C@@H](C)[C@]2(O)CO)O[C@@H](CO)[C@H](O)[C@H]1O`: the Potency result is “inactive”. Then `CN(Cc1cccc2ncccc12)C(=O)c1cnn(-c2nccc(-c3ccccc3F)n2)c1C1CC1`, with 3.98 µM (active). As to `Cc1cc(C)c2oc(C(=O)Nc3ccc(S(=O)(=O)N4CCCCCC4)cc3)cc(=O)c2c1`, the Potency result is “inactive”. `CC(C)(c1ccc(OC[C@@H]2CO2)cc1)c1ccc(OC[C@H]2CO2)cc1`: the Potency result was “inactive”. Turning to `Cc1ccc(C)c(N2CCN(C(=O)CCCCn3c(=O)[nH]c4ccccc4c3=O)CC2)c1`, the Potency was 20 µM (active). As for `C/C=C1\C2C=C(C)CC1(N)c1ccc(=O)[nH]c1C2` (stereo not given), the Potency entry was “inactive”. In the case of `CCOC(=O)c1cc2c(=O)n3ccccc3nc2n(CC2CCCO2)c1=NC(=O)c1ccccc1F` (stereo not given), the Potency result was “inactive”. Take `O=C(c1ccco1)N1CCC[C@@]2(CCN(c3ccccc3)C2)C1`: the Potency result is “inactive”. To `c1ccc2c(Nc3ccncc3)nc(-c3ccc4c(c3)OCO4)nc2c1` belongs “inactive”.

`COc1cccc(Cn2c(=O)cnc3cncnc32)c1`: the Potency entry is “inactive”.

Regarding `CCCOc1cccc(C(=O)Nc2cccc(NC(=O)c3ccc(C(C)(C)C)cc3)c2)c1`, the Potency entry was “inactive”. Take `Cc1c(C(=O)NCC2CCCN(C)C2)cnn1-c1nccc(-c2ccco2)n1` (stereo not given): the Potency result was “inactive”. Then `CCc1ccccc1OCCSc1nc(-c2cccs2)nc2cc(=O)[nH]n12`, with “inactive”; and `N#Cc1ccc(CN2CCCC3(CCN(C(=O)c4ccco4)CC3)C2)cc1`, with “inactive”; and `COc1ccc(-c2ccc(OC(=O)NC3CCS(=O)(=O)C3)cc2)cc1` (stereo not given), with “inactive”. Turning to `O=C(CSc1nc(Nc2ccccc2)nc(N2CCOCC2)n1)Nc1cc(Cl)ccc1O`, the Potency was 39.8 µM (active). `CCc1cc2c(NC3CCCC3)ncnc2s1`: the Potency was 25.1 µM (active). To `Oc1c(C(c2ccc(F)cc2)N2CCN(Cc3ccccc3)CC2)sc2nc(-c3ccco3)nn12` (stereo not given) belongs “inactive”; to `O=C(CCN1Cc2ccccc2OC(c2ccccc2)C1)N[C@@H]1CS(=O)(=O)C[C@H]1O` (stereo not given in full), “inactive”.

Turning to `O=C(Cn1nnc(-c2ccccc2)n1)NC(=O)NC1CCCC1`, the Potency result is “inactive”. Take `COC1C[C@@H](O[C@@H]2C(C)C(=O)OC(C)C(C)C(O)C(C)C(=O)[C@@]3(CO3)CC(C)C(OC3OC(C)CC(N(C)C)C3O)C2C)OC(C)[C@@H]1O` (stereo not given in full): the Potency entry was “inactive”. As for `O=C(CSc1oc(-c2ccc(F)cc2)nc1S(=O)(=O)c1ccc(Br)cc1)NC1CCCCC1`, the Potency entry is “inactive”. In the case of `CCCCOC(=O)CNc1nnc(SCC(=O)OCC)[nH]c1=O`, the Potency is 39.8 µM (active).

For the compound `CCCc1nc(SCC(=O)Nc2ccccc2OC)c2c(=O)n(C)c(=O)n(C)c2n1`, the Potency was 25.1 µM (active). To `Cc1ccc(-c2cn3cc([N+](=O)[O-])ccc3n2)cc1` belongs 11.2 µM (active); to `O=c1ccn([C@@H]2O[C@H](COP(=O)(O)OP(=O)(O)OP(=O)(O)O)[C@@H](O)[C@H]2O)c(=O)[nH]1`, “inactive”. On to `CCCCC(=O)N(C)c1c(CC)nc2c(OCc3ccc(Cl)cc3Cl)cccn12`, for which the Potency result is “inactive”. On to `Cc1cc(C(=O)COC(=O)c2cccs2)c(C)n1-c1c(C)n(C)n(-c2ccccc2)c1=O`, for which the Potency result was “inactive”.

As for `COc1ccc2c(c1)c(=Cc1ccc(N(C)C)cc1)c1cc(-c3ccccc3)[n+](C)n12`, the Potency is 14.1 µM (active). Turning to `CCS(=O)(=O)Nc1cc(C(=O)N2C[C@@H](C)O[C@@H](C)C2)c2c(c1)nc(-c1ccccc1)n2C`, the Potency entry was “inactive”. In the case of `Cc1ccccc1OCC(=O)NNC(=O)c1cc(S(=O)(=O)N(C)C)ccc1N1CCCC1`, the Potency result was “inactive”. As to `CCOc1ccc(NC(=O)c2cn(C3CCCCC3)c(=O)c3c2c2ccccc2n3C)cc1`, the Potency result is “inactive”. For `O=C(NC(=S)NC1CCSC1=O)c1ccccc1F` (stereo not given), the Potency entry was “inactive”. With `CCOC(=O)C1CCCN(C(=O)c2ccc3c(c2)sc2nc(-c4ccc(CC)cc4)cn23)C1` (stereo not given), the Potency was 14.1 µM (active). In the case of `CC(C)c1ccc(NC(=O)c2cc(S(=O)(=O)N3CCc4ccccc4C3)ccc2F)cc1`, the Potency result was “inactive”. As for `O=C(NCCc1ccccc1)c1ccc2c(c1)N(Cc1ccccc1)C(=O)c1ccccc1S2(=O)=O`, the Potency entry is “inactive”.

In the case of `COc1ccc(-c2[nH]c3c(c2-c2c(-n4cccc4)n(C)c(=O)n(C)c2=O)c(=O)n(C)c(=O)n3C)cc1`, the Potency result is “inactive”. Consider `COc1ccc(NC(=O)C2=CC(c3ccc(OC)c(OC)c3)=NS(=O)(=O)N2C)cc1`, for which the Potency was 31.6 µM (active). Consider `O=C(CSc1nc(=O)n(Cc2cccnc2)c2c1CCC2)Nc1ccc(F)cc1F`, for which the Potency entry is “inactive”. For `CCc1nccn1S(=O)(=O)c1cccc([N+](=O)[O-])c1`, the Potency entry is “inactive”.

On to `COc1cccc(Cn2c(=O)c(C)nc3cnc(Oc4ccccc4)nc32)c1`, for which the Potency entry was “inactive”. For the compound `COc1cccc(-c2ccc(SCC(=O)N3CCN(c4ccccc4)CC3)nn2)c1`, the Potency was 12.6 µM (active). Regarding `COc1cc2c(=O)n(C)c3ccccc3c2cc1OC`, the Potency entry is “inactive”.

In the case of `Cc1ccc(-c2ccc(C(=O)N3CCc4nnc(CNC(=O)c5ccccc5)n4CC3)cc2)cc1`, the Potency entry is “inactive”.

Regarding `Cc1cccc(N2CCN(C(=O)c3cc4c(=O)[nH]c5ccccc5c4n3C)CC2)c1C`, the Potency was 31.6 µM (active). For `CN1CCN2c3ccccc3Cc3ccccc3[C@@H]2C1`, the Potency entry was “inactive”. Consider `c1ccc2c(c1)[I+]c1ccccc1-2`, for which the Potency entry was “inactive”. Turning to `COc1cccc(CNC(=O)Cn2c(=O)c3cccn3c3ccc(F)cc32)c1OC`, the Potency entry was “inactive”. Then `Cc1ccccc1C(=O)NCc1nc(-c2ccc(Cl)cc2)no1`, with “inactive”; and `Cc1c(Cl)cccc1NC(=O)c1noc2c1CCCC2`, with “inactive”. Regarding `CCCOc1ccc(NC(=O)CC2C(=O)N(c3ccccc3)C(=O)N2Cc2ccco2)cc1` (stereo not given), the Potency result was “inactive”. As for `COc1ccccc1-c1nc(NCc2cccs2)c2ccccc2n1`, the Potency entry is “inactive”. As for `CCCCOc1ccc(C(=O)Nc2cccc(-c3nc4ccccc4o3)c2C)cc1`, the Potency result is “inactive”.

As to `CC(C)S(=O)(=O)c1oc(-c2ccc(F)cc2)nc1S(=O)(=O)c1ccc(F)cc1`, the Potency was 31.6 µM (active). Regarding `O=C(CNC(=O)c1ccc(Br)o1)NCC1CCCO1` (stereo not given), the Potency result was “inactive”. Then `COC(=O)c1c(OCc2ccc(F)cc2)cc(=O)n2c1CCN(Cc1ccc3cccnc3c1)CC2`, with “inactive”; and `CCCC(=O)Nc1ccc(C(=O)N/N=C/c2ccc[nH]2)cc1`, with 28.2 µM (active); and `O=c1c(-c2cccs2)nc2cnc(Oc3ccccc3)nc2n1-c1ccccc1`, with “inactive”. To `COCCn1c(=O)c(-c2ccccc2)nc2cnc(N3CCOCC3)nc21` belongs “inactive”. With `CN1CCC2(CC1)CCN(S(=O)(=O)c1ccccc1)CC2`, the Potency result is “inactive”. Turning to `CCOc1ccc(CNC(=O)c2ccc3nc(CC)c(CC)nc3c2)cc1OC`, the Potency result is “inactive”. As for `O=C(/C(=C/c1cccc(Cl)c1)c1nc2ccccc2[nH]1)c1ccccc1`, the Potency is 7.94 µM (active).

Consider `COCCn1c(=O)c(-c2cccs2)nc2cncnc21`, for which the Potency result is “inactive”. As for `O=C1CCN(Cc2ccc(-c3ccccc3)cc2)CCN1Cc1ccccn1`, the Potency entry was “inactive”. In the case of `O=P(O)(O)C(O)c1ccc2ccccc2c1` (stereo not given), the Potency entry is “inactive”.
